This is a sample that favours compounds with a hit; in the whole collection about 17% have one here.
TDP1 inh = qHTS Assay for Inhibitors of Tyrosyl-DNA Phosphodiesterase (TDP1); Tyrosyl-DNA phosphodiesterase 1 (Homo sapiens), Q9NUW8; recombinant TDP1, AlphaScreen DNA substrate cleavage; Potency, µM (titrated, usually from 130 µM), inactives show at the top dose activity change, negative = inhibition, usual class: inhibitors; 350,000 compounds, 0.28% hits; AID 485290, 2010; note: % is set by controls: 0 for no effect and ±100 for the full control effect; nearly all actives have a fitted effect of over 40% in size
Target sequence (Q9NUW8 whole entry, looked up): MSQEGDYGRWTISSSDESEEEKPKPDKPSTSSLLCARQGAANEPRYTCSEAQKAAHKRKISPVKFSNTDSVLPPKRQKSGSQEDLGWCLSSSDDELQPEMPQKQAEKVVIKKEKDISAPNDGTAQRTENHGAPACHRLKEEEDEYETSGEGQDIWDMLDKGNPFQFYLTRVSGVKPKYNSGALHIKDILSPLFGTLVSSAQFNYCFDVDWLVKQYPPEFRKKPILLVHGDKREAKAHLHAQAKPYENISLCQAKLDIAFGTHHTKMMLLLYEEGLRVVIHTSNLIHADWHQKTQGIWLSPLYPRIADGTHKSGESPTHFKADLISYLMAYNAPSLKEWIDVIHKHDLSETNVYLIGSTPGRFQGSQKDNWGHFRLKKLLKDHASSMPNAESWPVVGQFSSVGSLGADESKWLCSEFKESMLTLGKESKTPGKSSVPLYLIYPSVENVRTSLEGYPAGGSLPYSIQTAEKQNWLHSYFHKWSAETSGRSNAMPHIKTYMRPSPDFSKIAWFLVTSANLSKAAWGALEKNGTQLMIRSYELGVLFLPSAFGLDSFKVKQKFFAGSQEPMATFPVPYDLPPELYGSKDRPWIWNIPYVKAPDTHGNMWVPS
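Steps: enzyme plus compound, 15 min RT; add biotin/phosphotyrosine-FITC oligonucleotide (15 nM final), react 5 min; add donor/acceptor beads (10 ug/ml final), 10 min; read AlphaScreen. Tdp1 at 1 nM final.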
DT40 TDP1 CPT = qHTS for Inhibitors of human tyrosyl-DNA phosphodiesterase 1 (TDP1): qHTS in cells in presence of CPT. chicken DT40 Tdp1-/-;hTDP1 cells + 20 nM CPT, ATP luminescence, 48 h. AID 686979, 2013. 420,000 compounds, 12% hits. Potency, µM (doses to about 46.2 µM), inactives show at the top dose activity change, negative = growth inhibition, most hits filed as inhibitors; note: % is set by controls: 0 for no effect and ±100 for the full control effect; nearly all actives have a fitted effect of over 55% in size
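Cell growth measured by CellTiter-Glo luminescence after a minimum 48 h, 37 C compound exposure with 20 nM CPT in Tdp1-knockout DT40 cells stably expressing hTDP1, seeded 400/well; qHTS titration format.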
TDP1 cell noCPT = qHTS for Inhibitors of human tyrosyl-DNA phosphodiesterase 1 (TDP1): qHTS in cells in absence of CPT. DT40 Tdp1-/- hTDP1 cells, no CPT, ATP luminescence, 48 h. 420,000 compounds, 15% hits. Potency, µM (top dose mostly 46.2 µM), for inactives: top-dose activity change, negative = growth inhibition, actives largely listed as inhibitors; note: % is set by controls: 0 for no effect and ±100 for the full control effect; nearly all actives have a fitted effect of over 55% in size
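Seeded 400 DT40-hTDP1 cells/well (vehicle DMSO, no 20 nM CPT); pinned compounds; ≥48 hr at 37 °C; CellTiter-Glo luminescence as viability measure.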
ClpP mod = qHTS Assay for Activators of ClpP. ATP-dependent Clp protease proteolytic subunit (Bacillus subtilis (strain 168)), P80244. purified B. subtilis ClpP, FRET peptide cleavage, 20 min. Potency, µM (highest dose often 57.5 µM), for the others: top-dose activity change, negative = active. 340,000 compounds, 1.9% hits; active = well fitted falling curve with a large enough effect; inconclusive = small, poorly fitted or top-dose-only effect; inactive = no such curve, though single readings can be large or run the other way; note: the source files actives as falling curves though it sought activators and does not explain the sign; nearly all actives have a fitted effect of over 65% in size
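FRET quenching reversal measured ClpP activation: 10 microg/mL B. subtilis ClpP at pH 8 with the FRET-FV decapeptide, read at 430 nm after 320 nm excitation. The 20-min minus 0-min signal was scaled between DMSO/no-enzyme wells and ADEP (5.8 microM final).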
* = called active by the depositor; u = inconclusive; x = no result shown; ! = not confirmed by another sample; [ ] = another dose, or the depositor's remark. Unless noted, calls come from the whole dose curve; as a rule, active = well fitted curve in the direction sought with a large enough effect; inconclusive = small, poorly fitted or top-dose-only effect, or another doubt; inactive = no such curve, though single readings can be large; an effect the other way counts as inactive or inconclusive. Potency is the fitted concentration of half-maximal effect.

SMILES | TDP1 inh | DT40 TDP1 CPT | TDP1 cell noCPT | ClpP mod
CCOC(=S)SCC(=O)Nc1nccs1 | 0% | 21µM* | 21µM* | -28%
CCOC(=O)C1(CCCc2ccccc2)CCN(C2CCSCC2)CC1 | 0% | 16µM* | 13µM* | -3%
Cc1oc2cc([N+](=O)[O-])c(O)c([N+](=O)[O-])c2c1C(=O)c1ccc(Cl)cc1 | 0% | 23µM* | u | 2%
COc1ccc(COC(=O)N/N=C2/C[C@@H](O)[C@@H](O)[C@@H]3[C@@H]4C(=O)N(C[C@@H]5CCCO5)C(=O)[C@H]4CC[C@H]23)cc1 | 6%[21 µM] | x | x | x
O=C(COc1ccc(Br)cc1CO)Nc1ccccc1F | -4% | -1% | -23% | 10µM*
O=C1CCCN1CC(O)CS(=O)(=O)Cc1ccccc1Cl (stereo not given) | x | 25% | 3% | x
COCCNC(=O)c1oc2ccc3c(c2c1C)C(O)CC(C)(C)O3 (stereo not given) | x | 1% | 11% | 4%
O=C(c1ccccc1)C(c1ccccc1)[n+]1csc2ccccc21 (stereo not given) | x | u | 11µM* | -1%
O=C(c1cn(-c2ccccc2)nc1-c1cccs1)N1CCOCC1 | 4% | -12% | -15% | -22%
Cc1cccn2c(CNCC3(c4ccccc4)CCCC3)c(C(=O)N3CCOCC3)nc12 | 3% | 13µM* | 10µM* | x
Cc1nc(N2CCOCC2)[nH]c(=O)c1C | 2% | 24% | 10% | x
CCn1c(=O)c2cc(C(=O)NCCCN3CCC(C)CC3)sc2c2ccccc21 | -1% | 23µM* | 18µM* | 4%
Cc1nn(Cc2ccc(Cl)cc2Cl)c(Cl)c1/C=C/C(=O)OCC(=O)NCC(F)(F)F | 4% | -29% | 21µM* | 1%
CN(C)c1ncc2nc(-c3ccccc3)c(=O)n(Cc3cccs3)c2n1 | x | 13% | 11% | x
COc1ccccc1N1CCN(C(=O)c2ccc3c(=O)n4c(nc3c2)CCCCC4)CC1 | 3% | -26% | u | 2%
O=c1c2c(nc3nc(NCc4cccc5ccccc45)[nH]n13)CCC2 | 9% | 5% | -10% | x
COc1ccc(NS(=O)(=O)c2cccc(NC(=O)c3ccc(S(=O)(=O)N4CCCCCC4)cc3)c2)cc1 | 4% | 3.7µM* | 2.6µM* | -6%
CC(C)CCOc1ccc(C(=O)NN2C(=O)NC3(CCCCC3)C2=O)cc1 | x | u | u | 0%
CCOC(=O)c1ccc(Nc2sc(C(=O)c3cccc([N+](=O)[O-])c3)c(N)c2C#N)cc1 | 5% | 1µM* | 0.73µM* | -1%
O=C(c1ccc2c(=O)n(Cc3ccc(Cl)cc3)c(=S)[nH]c2c1)N1CCCC1 | 1% | -18% | u | 0%
C[C@@]12CC[C@@H]3c4ccc(O)cc4CC[C@H]3[C@H]1CC[C@H]2O | 10%[21 µM] | x | x | x
COCCCNC(=O)CSc1nc2c(sc3ccccc32)c(=O)n1CCc1ccccc1 | 1% | -17% | -20% | u
CCOC(=O)c1nc(Nc2ccc(C(=O)OC(C)C)cc2)c2ccccc2n1 | x | 5.2µM* | 4.1µM* | 35%
CN(C(=O)c1cccc(NC(=O)Cc2ccc(NC(=O)C3CCCN(C(=O)C4CCCCC4)C3)cc2)c1)C1CCCCC1 (stereo not given) | x | u | u | -2%
CCOc1ccc2nc(SCC(=O)N3CCCCCC3)c(C#N)cc2c1 | 5% | u | -87% | -9%
SMILES | TDP1 inh | DT40 TDP1 CPT | TDP1 cell noCPT | ClpP mod
CCCCCC(=O)Nc1ccc(C2C(=O)c3ccccc3C2=O)cc1 | x | u | 3% | 1%
CC(OC(=O)c1ccc(F)c(S(=O)(=O)N2CCOCC2)c1)C(=O)NC1CCCC1 (stereo not given) | -6% | 5% | -11% | 1%
COCC(C)n1c(C)cc(C(=O)COC(=O)c2cc(=O)[nH]c3ccccc23)c1C (stereo not given) | 9% | u | u | -19%
O=C(Nc1ccnn1C1CCN(Cc2cccc(F)c2F)CC1)C1CCCC1 | 2% | 2% | -4% | 1%
COC(=O)c1c(NC(=O)c2nc3ccccc3s2)sc2c1CC(C)(C)NC2(C)C | x | 23µM* | 21µM* | -3%
O=C(CSc1nccn1Cc1ccccc1)Nc1ccc2c(c1)OCO2 | 7% | u | -1% | 0%
O=S(=O)(N/N=C/c1ccccc1F)c1ccccc1 | 5% | 18µM* | 23µM* | x
O=C1CCC(C(=O)OCC(=O)c2ccccc2)N1 (stereo not given) | 3% | u | -24% | -1%
CC1CCCCC1NCC(=O)Nc1ccccc1-c1ccccc1 (stereo not given) | -5% | u | 18µM* | 1%
CC(=O)Nc1ccc(-c2ccnc3c2CC(C(=O)NCCC(F)(F)F)O3)cc1 (stereo not given) | x | 13µM* | 15µM* | 5%
Cc1sc2nc(C3CC3)nc(N3CCN(C(=O)c4ccc(Cl)cc4)CC3)c2c1C | 4% | u | 18µM* | -3%
CCn1c(SC)nnc1-c1sc2cc(Cl)ccc2c1Cl | 7% | 16µM* | u | -2%
O=C(NCc1ccc(C(F)(F)F)cc1)C1CC(c2cccc(F)c2)=NO1 (stereo not given) | -1% | u | -28% | -2%
O=C(CCBr)Nc1cccc2cccnc12 | -1% | x | x | x
CNC(=O)OCc1cocc1COC(=O)NC | x | -1% | -16% | -2%
COc1cccc(NC(=O)N(C)C[C@H]2Oc3cc(C#Cc4ccncc4)ccc3S(=O)(=O)N([C@H](C)CO)C[C@H]2C)c1 | x | 16µM* | 23µM* | 0%
COc1ccc(C(=O)C2CCCN(Cc3cnc(N4CCOCC4)s3)C2)cc1F (stereo not given) | x | 3% | -20% | x
COc1ccc(-c2nnc(Nc3ccc(OC)c(C(N)=O)c3)c3ccccc23)cc1 | 0%[12.3 µM] | u | 16µM* | -3%
CN1C(=O)c2ccccc2Sc2ccc(NC(=O)COc3ccc(F)cc3)cc21 | 3% | 16µM* | 7.3µM* | -2%
C#CCOc1ccccc1CNC1CCN(Cc2ccccc2)CC1 | x | u | 21µM* | -5%
O=C(Oc1ccc(Cl)c2cccnc12)N1CCCCC1 | 2% | 5% | -9% | u
CCCOC1CCCN(C(=O)c2cc(COc3ccc(F)c(F)c3)on2)C1 (stereo not given) | -3%[56.1 µM] | u | -30% | -3%
C(=N\N=C\c1ccccn1)/c1ccccn1 | x | 17% | -5% | x
Cc1cccc(NC(=O)c2ccc3snnc3c2)c1C | 3% | -7% | -9% | -2%
COc1ccc(-n2c(SCC(=O)NCc3ccccc3)nc3n[nH]c(C)c3c2=N)cc1 | 6% | 6.5µM* | 6.5µM* | 67%
COc1ccccc1NC(=O)CSC1=NC(=O)C(Cc2ccccc2)C(=O)N1 (stereo not given) | x | 1% | -4% | x
Cc1ccc(CN2CCC(C(=O)c3ccc(F)cc3)CC2)cc1 | x | -15% | u | -1%
